In one assay the target is AMP-activated protein kinase, AMPK (Homo sapiens) (UniProt P54646+O43741+P54619+Q9UGJ0+Q9Y478+Q13131+Q9UGI9). Description: AMP-dependent Kinase enzyme assay. An in vitro enzyme assay that detects ADP turnover that is directly proportional to AMPK activity. This uses naive AMPK that is activated during the assay with MK-8722. The format is functional. On the set-up: scale not given: direction of the effect not stated beside the values. As to conditions: 30 µM.
On to `CCn1nc(C(=O)N2CCCC(n3cncn3)C2)ccc1=O` (stereo not drawn), for which the Percent Effect worked out at 7.01%.
The same measure, in the same setting: as for `CNc1nc(C)c(C(=O)N2CCCCC2CN2CCCCCC2)s1` (stereo not drawn), the figure is -1.92%.
Same read-out and setting: as for `CCOCC(=O)N1C[C@@H](O)[C@H](N(C)Cc2ccc(OC)cc2)C1`, the figure is 6.78%; as for `c1cnc(NCc2ncn3c2CN(Cc2cccnc2)CCC3)nc1`, 0.693%; as for `O=C1CCSCC(C(=O)N2CCOCC2)N1` (stereo not drawn), -1.73%.
Take `O=C(COCc1nc(-c2ccncc2)no1)N1CCCCCC1`: the Percent Effect was -3.82%.
As for `CCc1csc(C2CCCN(C(=O)c3cnn(CC)c3)C2)n1` (stereo not drawn), the Percent Effect was 68.6%.
The same measure, in the same setting: as for `COc1ccc(CCC(=O)Nc2cccnc2N2CCCC2)cc1Br`, the figure is -7.1%; as for `CC(=O)c1ccc(N2CCCC(CO)(CCOc3ccccc3)C2)nc1` (stereo not drawn), 4.96%.
Still for that read-out and setting: as for `c1cncc(C2COC3(CCN(CC4CC4)CC3)C2)c1` (stereo not drawn), the figure is 0.748%; as for `Cc1ccc2c(n1)N(CCn1cccn1)CCN(C(=O)NC1CC1)C2`, -7.12%; as for `Cc1cnn(C2CCCN(C(=O)c3cnc4ccccc4n3)C2)c1` (stereo not drawn), -4.84%.
Same read-out and setting: to `CCCc1cc(=O)n(CC(N)=O)c(-n2nc(C)cc2C)n1` belongs 7.17%; to `Cc1cc(C)n(C2CCCN(C(=O)c3cc(C4CC4)on3)C2)n1` (stereo not drawn), -0.0913%.
With `Cc1ccc(Nc2nccc(C3CCCN(CC(=O)N(C)C)C3)n2)nc1` (stereo not drawn), the Percent Effect was -1.77%.
The same measure, in the same setting: to `CC(C)c1cccc(CSc2nnc(CN3CCCC3=O)o2)n1` belongs -1.77%; to `N#Cc1ccc(OCCN2CCc3c(ncn3C3CC3)C2)cc1`, -12.7%.
Consider `O=C(NCc1nncn1-c1ccccc1)C1CC(=O)N(CC2CC2)C1` (stereo not drawn), for which the Percent Effect was -8.14%.
On to `CCc1nccn1C1CCCN(C(=O)Cc2n[nH]c3ccccc23)C1` (stereo not drawn), for which the Percent Effect was 8.48%.
Regarding `CN(Cc1ccsc1)C(=O)c1cccc(NS(C)(=O)=O)c1`, the Percent Effect is -4.59%.
On the same count and under the same terms, as for `CNC(=O)CS(=O)(=O)Cc1coc(-c2ccc(OC)cc2)n1`, the figure is -2.86%; as for `CC(C)CS(=O)(=O)CC(=O)N(C)Cc1ccc(OC(F)F)cc1`, 4.52%.
As to `CN(Cc1ccccn1)C1COC2(CCN(Cc3cccnc3)CC2)C1` (stereo not drawn), the Percent Effect is -2.32%.
The same measure, in the same setting: to `COc1ccc(C2=C(C)C(N3CCc4ccccc4C3)=NS2(=O)=O)cc1` belongs 1.57%; to `Cn1c(C2CC2)nc2c1CCN(CC(=O)Nc1nncs1)C2`, 0.616%.
The same measure, in the same setting: as for `Cc1cccc(CN2CCN(Cc3ccccc3)CC(O)C2)n1` (stereo not drawn), the figure is -4.59%; as for `CCn1cc(CN2CCCN(C(=O)C3=NN(C)C(=O)CC3)CC2)cn1`, 0.0374%; as for `O=C(CN1CCc2cncnc2C1)NCCOc1ccccc1`, -16.1%.
Still for that read-out and setting: to `Cc1ncsc1C(=O)N(C)CCc1ccncc1` belongs 9.05%; to `N#Cc1cccc(CS(=O)(=O)NCC(O)Cc2ccccc2)c1` (stereo not drawn), 0.717%; to `Cc1ccc(-c2nc(CN3CCc4nn(C)c(=O)cc4C3)co2)cc1`, -173%.
For `Cc1cc(C)n(CC2CCCN2CC(=O)N(C)C)n1` (stereo not drawn), the Percent Effect is -5.85%.
Still for that read-out and setting: to `CN(C)S(=O)(=O)N1CCC(Oc2ccc(C#N)cc2)CC1` belongs 2.51%; to `CC(C)c1cc(NC(=O)CN2CCc3cncnc3C2)on1`, -22.4%; to `CCc1nc(CN(Cc2cccs2)CC2CCCO2)no1` (stereo not drawn), 2.16%.
The same measure, in the same setting: as for `CCCN1CC(C(=O)Nc2ccccn2)CC1=O` (stereo not drawn), the figure is -0.466%; as for `Cc1cnn(CCNCc2ccc(F)cc2Cl)c1`, -1.08%; as for `O=C(c1ccn(-c2cccc(F)c2)n1)N1CCCC(n2cccn2)C1` (stereo not drawn), 4.13%.
As to `N#Cc1ccnc(N2CCN(C(=O)Cc3ccc4c(c3)CCO4)CC2)c1`, the Percent Effect was -3.75%.

The target of another assay is Sialic acid-binding Ig-like lectin 9 (Homo sapiens) (UniProt Q9Y336). The assay is described as follows: Hs-Siglec9 ALPHAscreen SOP 20170721. Set-up: scale not given: direction of the effect not stated beside the values. The note with it: 10 µM.
Sequence of Sialic acid-binding Ig-like lectin 9 (Homo sapiens) (Q9Y336 whole entry): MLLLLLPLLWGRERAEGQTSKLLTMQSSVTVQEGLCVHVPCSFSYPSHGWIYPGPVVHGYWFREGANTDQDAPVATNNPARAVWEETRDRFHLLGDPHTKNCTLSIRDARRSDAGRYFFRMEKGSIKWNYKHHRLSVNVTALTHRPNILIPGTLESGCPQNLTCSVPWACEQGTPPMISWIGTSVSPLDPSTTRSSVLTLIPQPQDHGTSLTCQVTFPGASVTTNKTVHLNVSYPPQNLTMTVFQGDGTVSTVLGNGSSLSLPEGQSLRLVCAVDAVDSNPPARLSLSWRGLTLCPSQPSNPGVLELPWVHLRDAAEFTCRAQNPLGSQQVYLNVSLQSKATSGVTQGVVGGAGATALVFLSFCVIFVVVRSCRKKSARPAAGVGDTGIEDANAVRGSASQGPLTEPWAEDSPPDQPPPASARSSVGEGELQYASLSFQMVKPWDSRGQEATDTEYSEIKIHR
Regarding `CCn1nc(C(=O)N2CCCC(n3cncn3)C2)ccc1=O` (stereo not drawn), the Percent Effect turned out to be 5.16%.
Still for that read-out and setting: as for `CNc1nc(C)c(C(=O)N2CCCCC2CN2CCCCCC2)s1` (stereo not drawn), the figure is 0.892%.
Same read-out and setting: to `CCOCC(=O)N1C[C@@H](O)[C@H](N(C)Cc2ccc(OC)cc2)C1` belongs 3.17%; to `c1cnc(NCc2ncn3c2CN(Cc2cccnc2)CCC3)nc1`, -4.85%; to `O=C1CCSCC(C(=O)N2CCOCC2)N1` (stereo not drawn), -8.51%.
Still for that read-out and setting: as for `O=C(COCc1nc(-c2ccncc2)no1)N1CCCCCC1`, the figure is 21.3%; as for `CCc1csc(C2CCCN(C(=O)c3cnn(CC)c3)C2)n1` (stereo not drawn), -1.18%.
Consider `COc1ccc(CCC(=O)Nc2cccnc2N2CCCC2)cc1Br`, for which the Percent Effect was 0.341%.
On the same count and under the same terms, to `CC(=O)c1ccc(N2CCCC(CO)(CCOc3ccccc3)C2)nc1` (stereo not drawn) belongs 15.7%; to `c1cncc(C2COC3(CCN(CC4CC4)CC3)C2)c1` (stereo not drawn), -4.23%; to `Cc1ccc2c(n1)N(CCn1cccn1)CCN(C(=O)NC1CC1)C2`, 26.1%.
For `Cc1cnn(C2CCCN(C(=O)c3cnc4ccccc4n3)C2)c1` (stereo not drawn), the Percent Effect came out at 2.3%.
Same read-out and setting: to `CCCc1cc(=O)n(CC(N)=O)c(-n2nc(C)cc2C)n1` belongs -1.59%.
Turning to `Cc1cc(C)n(C2CCCN(C(=O)c3cc(C4CC4)on3)C2)n1` (stereo not drawn), the Percent Effect is -0.636%.
Same read-out and setting: as for `Cc1ccc(Nc2nccc(C3CCCN(CC(=O)N(C)C)C3)n2)nc1` (stereo not drawn), the figure is 6.73%.
Still for that read-out and setting: as for `CC(C)c1cccc(CSc2nnc(CN3CCCC3=O)o2)n1`, the figure is -1.76%; as for `N#Cc1ccc(OCCN2CCc3c(ncn3C3CC3)C2)cc1`, -6.96%; as for `O=C(NCc1nncn1-c1ccccc1)C1CC(=O)N(CC2CC2)C1` (stereo not drawn), 7.22%.
With `CCc1nccn1C1CCCN(C(=O)Cc2n[nH]c3ccccc23)C1` (stereo not drawn), the Percent Effect came to 8.66%.
Still for that read-out and setting: as for `CN(Cc1ccsc1)C(=O)c1cccc(NS(C)(=O)=O)c1`, the figure is 10.4%.
Still for that read-out and setting: as for `CNC(=O)CS(=O)(=O)Cc1coc(-c2ccc(OC)cc2)n1`, the figure is -2.16%; as for `CC(C)CS(=O)(=O)CC(=O)N(C)Cc1ccc(OC(F)F)cc1`, -5.18%; as for `CN(Cc1ccccn1)C1COC2(CCN(Cc3cccnc3)CC2)C1` (stereo not drawn), -9.58%.
Same read-out and setting: as for `COc1ccc(C2=C(C)C(N3CCc4ccccc4C3)=NS2(=O)=O)cc1`, the figure is -18%; as for `Cn1c(C2CC2)nc2c1CCN(CC(=O)Nc1nncs1)C2`, 7.43%; as for `Cc1cccc(CN2CCN(Cc3ccccc3)CC(O)C2)n1` (stereo not drawn), 2.56%.
For `CCn1cc(CN2CCCN(C(=O)C3=NN(C)C(=O)CC3)CC2)cn1`, the Percent Effect was -13.6%.
Same read-out and setting: to `O=C(CN1CCc2cncnc2C1)NCCOc1ccccc1` belongs -13.3%; to `Cc1ncsc1C(=O)N(C)CCc1ccncc1`, 3.98%.
The same measure, in the same setting: as for `N#Cc1cccc(CS(=O)(=O)NCC(O)Cc2ccccc2)c1` (stereo not drawn), the figure is 0.263%.
Still for that read-out and setting: as for `Cc1ccc(-c2nc(CN3CCc4nn(C)c(=O)cc4C3)co2)cc1`, the figure is 1.71%; as for `Cc1cc(C)n(CC2CCCN2CC(=O)N(C)C)n1` (stereo not drawn), 20%; as for `CN(C)S(=O)(=O)N1CCC(Oc2ccc(C#N)cc2)CC1`, -6.53%.
Take `CC(C)c1cc(NC(=O)CN2CCc3cncnc3C2)on1`: the Percent Effect stood at 3.99%.
Same read-out and setting: to `CCc1nc(CN(Cc2cccs2)CC2CCCO2)no1` (stereo not drawn) belongs 0.0835%.
The same measure, in the same setting: as for `CCCN1CC(C(=O)Nc2ccccn2)CC1=O` (stereo not drawn), the figure is 5.93%.
The same measure, in the same setting: as for `Cc1cnn(CCNCc2ccc(F)cc2Cl)c1`, the figure is 10.9%; as for `O=C(c1ccn(-c2cccc(F)c2)n1)N1CCCC(n2cccn2)C1` (stereo not drawn), 0.275%.
With `N#Cc1ccnc(N2CCN(C(=O)Cc3ccc4c(c3)CCO4)CC2)c1`, the Percent Effect was 4.19%.

Source of the values: ChEMBL document CHEMBL3988442, “University of Dundee, Small-Polar-MMV Screening Library” (2021).
